These results are taken from ChEMBL document CHEMBL1157539, “Thousands of chemical starting points for antimalarial lead identification” (Nature, 2010).

Several values for one entry are separate records, joined by “and”; a condition that tells them apart may be missing. Identical values can stand only once.

What all share (format): functional
The subject of test [1] is Plasmodium falciparum. In words: GSK_TCMDC: Inhibition of Plasmodium falciparum 3D7 in whole red blood cells, using parasite LDH activity as an index of growth. Test compounds present at 2uM.
Test [2] concerns Plasmodium falciparum. In words: GSK_TCMDC: Inhibition of Plasmodium falciparum Dd2 in whole red blood cells, using parasite LDH activity as an index of growth. Test compounds present at 2uM.
Test [3] deals with HepG2. In words: GSK_TCMDC: Percent inhibition of human HepG2 cell line. Test compounds present at 10uM.

Consider `COc1cccc(NC(=O)c2cc([N+](=O)[O-])ccc2NC(=O)CN2CCc3ccccc3C2)c1`, for which the figures for the Inhibition in test [1], in test [2] and in test [3] were 100%, 37% and 5%, respectively.

For `CS(=O)(=O)c1ccc(-c2nc(NCC3CCCCC3)cc(C(F)(F)F)n2)cc1`, the Inhibition (commonly the change of the read-out against control, counted positive when it falls) in test [1] came to 83%; in test [2], 76%; in test [3], 0%.

Take `Cc1cc(CNCCCCCCNCc2ccc(-c3ccccc3)cc2)ccc1O`: the Inhibition in test [1] turned out to be 98%; in test [2] it was 0%; in test [3] it was 90%.

For `O=C(Cc1ccccc1)NC(CCN1CCC(N(C2CC2)S(=O)(=O)c2cccc(C(F)(F)F)c2)CC1)c1ccc(Cl)c(Cl)c1` (stereo not drawn), the values for the Inhibition in test [1], in test [2] and in test [3] were 85%, 27% and 19%, respectively.

As to `O=C(NCCc1cccc(Cl)c1Cl)c1cnc(N2CCN(c3ccncc3)CC2)c(Cl)c1.O=C(O)C(F)(F)F`, the Inhibition in test [1] is given as 100%; in test [2] it was 99%; in test [3], 47%.

For the compound `COc1ccc2nccc(NC(=O)OC3CCC(NCc4ccc5c(n4)NC(=O)CS5)CC3)c2c1` (stereo not drawn), the Inhibition in test [1] came to 98%; in test [2], 39%; in test [3], 9%.

For `Cl.Nc1ncnc2occ(-c3ccc(NC(=O)Nc4cc(C(F)(F)F)ccc4F)cc3)c12` [GW770249A], the Inhibition is 99% in test [1], 99% in test [2] and 57% in test [3].

Take `Br.CCc1c(CCNCCCCCCNCCc2ccc([N+](=O)[O-])cc2)ccc(O)c1O`: the Inhibition in test [1] worked out at 94%; in test [2], 23%; in test [3] it was 5%.

With `N#Cc1ccc(-c2cnc3ccc(NCCc4cccnc4)nn23)cc1`, the results for the Inhibition in test [1], in test [2] and in test [3] were 99%, 81% and 27%, respectively.

In the case of `COc1ccc(NC(=O)Nc2nc(-c3ccc(Cl)c(C)c3)cs2)cc1N1CCN(C)CC1.Cl`, the Inhibition in test [1] is 99%; in test [2] it was 89%; in test [3] it was 9%.

For `CN1CCN(Cc2cc3cc(NC(=O)/C=C/c4ccc(Cl)cc4)ccc3s2)CC1.Cl`, the Inhibition was found to be 100% in test [1], 20% in test [2] and 51% in test [3].

As for `COc1cc(OC)cc(C(=O)Nc2ccc(Nc3nc(C)cc(N(C)C)n3)cc2)c1`, the results for the Inhibition in test [1], in test [2] and in test [3] were 100%, 90% and 11%, respectively.

Take `CN1CCN(c2ccnc3ccc(NC(=O)Nc4cccc5c(Br)cccc45)cc23)CC1.Cl`: the Inhibition came out at 100% in test [1], 96% in test [2] and 7% in test [3].

As to `O=C(/C=C/c1ccc(C(F)(F)F)cc1)NCCCCCN1CCCN(C(=O)Nc2ccc(Cl)c(Cl)c2)CC1`, the Inhibition is recorded as 100% in test [1], 17% in test [2] and 89% in test [3].

`CC(=O)Nc1ccc(C(=O)Nc2cccc(-c3csc(-c4nc5ccccc5[nH]4)c3)c2)cn1`: the Inhibition was 100% in test [1], 97% in test [2] and 6% in test [3].

On to `COc1cc2nc(N3CCC(C(N)=O)CC3)nc(NCc3ccccc3)c2cc1OC`, for which the Inhibition is reported as 100% in test [1], 23% in test [2] and 23% in test [3].

Consider `O=C(Nc1ccc(Oc2ccc(OC(F)(F)F)cc2)cc1)c1ccco1`, for which the Inhibition in test [1] is recorded as 90%; in test [2] it was 71%; in test [3], 5%.

Regarding `Cc1[nH]c(C)c(-c2ccc(Oc3ccc(OC(F)(F)F)cc3)cc2)c(=O)c1Br`, the Inhibition in test [1] was 96%; in test [2] it was 97% and 95%; in test [3] it was 0%.

For `OC(CN1CCN(C2CCCCC2)CC1)Cn1c2ccccc2c2cc(Br)ccc21` (stereo not drawn), the results for the Inhibition in test [1], in test [2] and in test [3] were 97%, 89% and 14%, respectively.

For `Cc1cc(NC(=O)NCCN2CCC(NS(=O)(=O)c3ccc(C(F)(F)F)cc3)C2)c2ccccc2n1.O=C(O)C(F)(F)F` (stereo not drawn), the Inhibition came out at 96% in test [1], 39% in test [2] and 15% in test [3].

For `COc1ccc(CNC2Cc3ccccc3C2)cc1-c1ccc(S(=O)(=O)NCCN2CCCC2)s1.O=C(O)C(F)(F)F`, the Inhibition in test [1] is listed as 100%; in test [2] it was 100%; in test [3], 89%.

Regarding `O=C(Cc1c[nH]cn1)Nc1ccc(-c2ccc(-c3nc4cc(C(F)(F)F)ccc4[nH]3)s2)cc1`, the Inhibition in test [1] is on record as 100%; in test [2], 99%; in test [3], 48%.

Consider `COc1ccccc1NC(=O)Nc1ccc(-c2ccc(-c3nc4cccc(C)c4[nH]3)s2)cc1`, for which the Inhibition in test [1] worked out at 100%; in test [2] it was 99%; in test [3], 71%.

For the compound `COc1cc(SC)c(Br)cc1-c1nc2ccncc2[nH]1`, the Inhibition in test [1] is 91%; in test [2] it was 9%; in test [3], 5%.

Turning to `COc1ccc(C[C@H](N)C(=O)N[C@H]2[C@@H](O)[C@H](n3cnc4c(N(C)C)ncnc43)O[C@@H]2CO)cc1.Cl`, the Inhibition in test [1] was determined as 100%; in test [2], 91%; in test [3] it was 98%.

For the compound `COc1ccc(-c2cnc3ccc(NCc4ccc(S(N)(=O)=O)cc4)nn23)cc1`, the results for the Inhibition in test [1], in test [2] and in test [3] were 96%, 99% and 19%, respectively.

In the case of `Cc1cc(Cc2ccc(S(=O)(=O)c3cc4c(cc3O)CCN(C)CC4)cc2)ccc1Cl.Cl`, the Inhibition in test [1] turned out to be 96%; in test [2], 12%; in test [3] it was 7%.

For the compound `Oc1ccc2[nH]cc(C3CCN(CCCNCc4ccc(-c5ccccc5)cc4)CC3)c2c1`, the Inhibition worked out at 100% in test [1], 0% in test [2] and 22% in test [3].

`CCOC(=O)CNC(=O)N(CCN(Cc1ccccc1)C(=O)NCC(=O)OCC)Cc1ccccc1`: the Inhibition in test [1] turned out to be 98%; in test [2], 0%; in test [3], 9%.

`Cc1cccc(Cn2nc(-c3ccccc3)c(N3CCCCC3)cc2=O)c1`: the Inhibition turned out to be 98% in test [1], 0% in test [2] and 29% in test [3].

For `CC(Cc1ccc(NC(=O)COc2ccc(CC(C)NCCc3cccc(Cl)c3)cc2)cc1)NCCc1cccc(Cl)c1` (stereo not drawn), the Inhibition in test [1] amounted to 100%; in test [2] it was 98%; in test [3] it was 100%.

For the compound `Cc1cc(N[C@@H](Cc2ccccc2)C(=O)NCc2cccc(F)c2)nc(Nc2ccccc2)n1.O=C(O)C(F)(F)F`, the values for the Inhibition in test [1], in test [2] and in test [3] were 100%, 92% and 20%, respectively.

Consider `Cl.O=C(Nc1ccc(Cl)c(Cl)c1)Nc1ccc2nccc(N3CCNCC3)c2c1`, for which the Inhibition in test [1] came out at 99%; in test [2], 62%; in test [3], 18%.

For the compound `CCC[C@@H]1CCN[C@H]([C@H](O)c2ccnc3ccc(OC)cc23)C1.Cl`, the Inhibition in test [1] stood at 99%; in test [2] it was 69%; in test [3] it was 0%.

For the compound `Cc1cccc2nc(-c3cccc(-c4ccc(NC(=O)CS(C)(=O)=O)cc4)c3)[nH]c12`, the Inhibition in test [1] was 85%; in test [2] it was 8%; in test [3], 3%.

On to `COc1ccc(CN2CCCN(Cc3cccc(C(=O)Nc4ccc(C(C)(C)C)cc4)c3)CC2)cc1.O=C(O)C(F)(F)F`, for which the Inhibition in test [1] stood at 98%; in test [2], 3%; in test [3], 46%.
